Source: PubChem BioAssay
Only some compounds are listed: those with a hit (about 1% of all), similar ones and a draw of the others.
NPR1 activator: GC-A (human) enzyme activation | P16066 | HEK293 GC-A cells, cGMP TR-FRET, EC30 ANP; 0% at EC30 ANP, 100% saturating ANP | activation, % at 10 µM | 370,000 compounds, 0.14% hits | AID 1671463; in the data active means activation above about 40%
Efflux pump mplx: blocks antifungal efflux pumps in multiplex yeast assay. S. cerevisiae Candida pump triplex, Nile Red efflux. inhibition, % at 10 µM. 330,000 compounds, 0.44% hits. AID 485275;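 active means plate passing quality check with inhibition over a set limit, or well fluorescence over plate mean plus 4 SD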;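 further: Nile Red retained in pooled yeast measured as flow cytometry median fluorescence; 0% = buffer negative control and 100% = Enniatin B positive control; higher means more Nile Red kept so more efflux inhibition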
Bfl-1 A1 inh: inhibitors of the anti-apoptotic protein A1, read as caspase activation; caspase activation, % (concentration not given with the values); AID 2462; MEF A1-2A-BIM cells, Caspase-Glo 3/7 luminescence, 3 h; percent of clofoctol response, vehicle zero; 330,000 compounds, 0.066% hits;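 active means over half of replicate activation scores above 10%, or exactly half above 10 with the replicate mean above 10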
GC-B act: GC-B (human) receptor activation; P20594; HEK293-GC-B cells, CNP EC30, cGMP TR-FRET; 0% at EC30 CNP, 100% saturating CNP; activation, % at 10 µM; 370,000 compounds, 0.11% hits;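 active means activation at 10 µM reaching about 35% in either raw or pattern-adjusted values, limit read from the data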
HSV augment: increases HSV replication in cells | HSV replication augmentation in cells, fold increase | maximum fold increase | 220,000 compounds, 0.005% hits | AID 1956; in the data active means maximum fold increase above about 1.5; tested in PC3 cells
TAG inh: reduces triacylglycerol accumulation in H9c2 cells; AID 651582; 230,000 compounds, 0.66% hits; Nile Red lipid (TAG) fluorescence; cells loaded with 200 µM oleic acid; inhibition, % at 12.5 µM;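 active means pattern-corrected inhibition of lipid staining of at least 50% with the nuclear-stain viability signal not falling by more than 50%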;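 further: 0% = DMSO wells and 100% = triacsin C control wells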
TAG conf: triacylglycerol accumulation inhibition, confirmation. shares compounds with TAG inh. H9c2 lipid accumulation, Nile Red fluorescence; cells loaded with 200 µM oleic acid. inhibition, % at 12.5 µM. 990 compounds, 71% hits. AID 651629;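 active means mean inhibition across replicates of 40% or more; inactive means mean inhibition below 40%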;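 further: plate controls were DMSO only wells for no effect and Triacsin C treated wells for full effect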
The depositor's hits bear a star; i = inactive; . = not tested or not shown.

SMILES | NPR1 activator | Efflux pump mplx | Bfl-1 A1 inh | GC-B act | HSV augment | TAG inh | TAG conf
CCOc1ccc(S(=O)(=O)NCc2ccccn2)cc1NC(=O)c1ccccc1 | -0.9 | 0.0 | 2.0 | -9.2 | . | 58.1* | 77.5*
CCCCOc1ccc(CSC2=NCCN2)cc1[N+](=O)[O-] | -1.5 | 0.1 | 0.5 | -5.2 | i | 56.3* | 68.7*
Cc1ccc(Oc2ccc(S(=O)(=O)N3CCOCC3)cc2C(N)=O)c(-n2nc3ccccc3n2)c1 | -0.5 | 0.0 | 1.1 | -0.2 | i | 50.0* | 46.1*
COc1ccc([C@H]2C[C@H](O)[C@@H](n3cc(-c4ccc(F)cc4)nn3)CN2Cc2cccs2)cc1 | -8.7 | . | . | -11.8 | . | 58.9* | 52.4*
COc1cccc(/C=C/C(=C2\C(=O)N(c3ccccc3)N=C2C)c2ccc(Br)cc2)c1OC | 0.9 | . | . | 5.3 | . | 79.2* | 97.2*
CCn1c(COc2ccc(C(C)C)cc2)nnc1SCC(=O)Nc1nccs1 | -0.2 | -0.3 | 0.4 | -3.4 | i | 57.3* | 14.6
COc1ccc(NC2=NC(=S)N(c3ccc(C)cc3)C23CCCCC3)cc1 | 1.1 | -0.1 | -0.2 | 3.1 | i | 56.8* | 29.9
COC(=O)C[C@@H]1CC[C@H]2[C@@H](COc3ccc(NC(=O)Nc4ccccc4C)cc3C(=O)N2C)O1 | 3.3 | . | . | 2.6 | . | . | .
COc1ccc2[nH]c3c(c2c1)CCN1C(=O)C(CC(=O)NCC24CC5CC(CC(C5)C2)C4)C[C@H](C(=O)N2CCOCC2)[C@@]31CCC1CCCC1 (some centres undefined) | 1.7 | 0.2 | . | -0.6 | . | 71.9* | 72.9*
COc1ccc([C@H]2CC(=O)C=C(c3ccc(OC)cc3OC)C2)cc1 | -2.7 | -0.4 | 1.0 | -4.2 | . | 51.9* | 80.9*
CCOc1ccc(S(=O)(=O)Nc2ccc(O)c(Sc3ncn[nH]3)c2)cc1 | -3.7 | -0.1 | 0.7 | -0.9 | . | 14.0 | .
COc1ccccc1-c1nnc2n1N=C(c1ccc3c(c1)OCO3)CS2 | 2.9 | . | . | -6.0 | . | . | .
CC(C)(C)NS(=O)(=O)c1ccc(NC(=O)c2cc(-c3ccccc3)nc3ccccc23)cc1 | -5.0 | -0.1 | -0.3 | -4.0 | i | . | .
O=C(CSc1nnc2n(C3CCCC3)c(=O)c3ccccc3n12)N1CCCCCC1 | 4.1 | 0.0 | -0.8 | 5.1 | i | . | .
CCN(C(=O)C1CCCN(c2nnc(-n3cccc3)s2)C1)c1ccccc1C (centres undefined) | -13.0 | . | . | -9.1 | . | . | .
CCOc1cc2[nH]c(=O)n(CCCCC(=O)N3CCCCCC3)c(=O)c2cc1OCC | -0.1 | 0.1 | 0.3 | 3.3 | i | 63.1* | 35.0
Cc1ccc(-c2nnc(SCC(=O)Nc3ccc(Oc4ccccc4)cc3)n2-c2ccc(Cl)cc2)cc1 | 1.1 | . | . | 7.3 | . | . | .
CCc1cc(=O)n2[nH]c(C)c(-c3ccc(OC)cc3)c2n1 | 10.7 | 0.4 | -0.6 | 13.5 | . | 3.6 | .
COc1ccc(-c2cc(-c3ccccc3)nc(SCC(=O)Nc3ncc(C)s3)c2C#N)cc1 | -3.4 | 0.0 | -0.2 | 1.7 | i | . | .
COc1cc(-c2cnc3c(NC=O)cc(-c4cccc(NC(C)=O)c4)cn23)cc(OC)c1OC | 9.0 | . | . | 12.2 | . | 73.0* | 96.0*
CC(C)CNS(=O)(=O)/C=C/c1ccccc1CCNC(=O)OC(C)(C)C | -2.9 | . | . | 3.7 | . | . | .
COc1ccc(-n2c(SCC(=O)Nc3ccc(S(=O)(=O)Nc4cc(C)nc(C)n4)cc3)nnc2-c2ccco2)cc1 | 5.8 | . | . | 2.0 | . | . | .
CCCc1c(C(=O)N/N=C/c2ccc(OC)c(OCc3ccccc3)c2)nnn1-c1nonc1N | 3.6 | 0.3 | -0.5 | 6.1 | . | . | .
Cc1ccc2c(c1)N(C(=O)CCC(=O)NCCCN1CCC(Cc3ccccc3)CC1)CCO2 | -23.9 | -0.2 | 0.3 | -13.1 | . | 60.8* | 59.8*
COc1ccc(-n2c(COc3ccc(Cl)cc3)nnc2SCC(=O)Nc2ccc(Oc3ccccc3)cc2)cc1 | -0.6 | . | . | -0.5 | . | . | .
